Experimental data reported in PubChem BioAssay (NCATS).
Inconclusive results are not listed. Values without a mark were called inactive. The call rests on the fitted dose curve; in most records, active means well fitted curve in the direction sought with a large enough effect; inconclusive means small, poorly fitted or top-dose-only effect, or another doubt; inactive means no such curve, though single readings can be large; an effect the other way counts as inactive or inconclusive.

Experiment: Vero cells viability qHTS for Zika virus inhibitors (AID 1347167)
Conditions: cytotoxicity counter-screen (Zika); series mostly up to 45.9 µM; activity change, negative = cytotoxicity: at the top concentration
Procedure, shortened: (§1)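 To flag cytotoxic protease inhibitors, viability is measured by ATP-dependent luminescence (CellTiter Glo) after cells attached overnight receive compound for 24 to 48 hours in DMEM with 4% FBS.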
On the % scale 0 is the no-effect control and ±100 the full control effect.

Compound | activity change, negative = cytotoxicity
CN1C[C@@H]2C[C@H]1CN2c1cc2c(cc1F)c(=O)c(C(=O)O)cn2C1CC1 | -6.91% [at 26.9 µM]
O=C(O)[C@@H]1[C@H]2C[C@H]3c4[nH]c5ccccc5c4CCN3C[C@@H]2CC[C@@H]1O | -3.61%
O=C(O)Cn1c(C(=O)Nc2nc(-c3ccccc3Cl)cs2)cc2ccccc21 | -3.62%

Experiment: HepG2 cells viability qHTS for Zika virus inhibitors (AID 1347168)
Conditions: Zika counter-screen; series mostly up to 45.9 µM; activity change, negative = cytotoxicity: at the top concentration
Procedure, shortened: as §1

Compound | activity change, negative = cytotoxicity
CN1C[C@@H]2C[C@H]1CN2c1cc2c(cc1F)c(=O)c(C(=O)O)cn2C1CC1 | -0.0193% [at 26.9 µM]
O=C(O)[C@@H]1[C@H]2C[C@H]3c4[nH]c5ccccc5c4CCN3C[C@@H]2CC[C@@H]1O | 2.36%
O=C(O)Cn1c(C(=O)Nc2nc(-c3ccccc3Cl)cs2)cc2ccccc21 | 6.94%

Experiment: Tertiary RLuc qRT-PCR qHTS assay for Zika virus inhibitors (AID 1347169); further: top concentration of the series differs between compounds; nearly all actives have a fitted effect of over 55% in size
Conditions: infected Vero cells, reporter luminescence, 48-72 h; series mostly up to 45.9 µM; activity change, negative = inhibition: at the top concentration
Excerpt: Avindra Nath, Ph.D., National Institute of Neurological Disorders and Stroke (NINDS), Bethesda, MD
Radhakrishnan Padmanabhan, Ph.D., Georgetown University (GU), Washington D.C.
Zika Virus causes congenital defects, including microcephaly and is associated with Guillain-Barre syndrome, eningoencephalitis and myelitis in infected adult. […] Using a target-based approach, we hope to establish a screening paradigm to uncover novel, cell-active NS2B-NS3 protease (Zika Virus) specific inhibitors from NCATS' collection of small molecules using qHTS.
Four assay panel was created to identify potential Zika Virus inhibitors. Namely, (1) GU unlinked NS2B-NS3 AMC tagged protease qHTS, (2) GU unlinked NS2B-NS3 Rhodamine tagged protease qHTS, (3) NINDS linked NS2B-NS3 AMC tagged protease qHTS, (4) NINDS linked NS2B-NS3 Rhodamine tagged protease qHTS. Identified inhibitors were re-acquired and tested against secondary confirmatory, orthogonal, and counterscreens to exclude nonspecific inhibition.
Early Translation Branch (ETB)
National Center for Advancing Translational Sciences (NCATS), Rockville, MD
National Institute of Health (NIH), Bethesda, Maryland
1536-well recombinant virus ZIKV-RLuc (Cambodian) Assay:
For a follow-up assay, we adapted a high throughput orthogonal assay in 1536-well plate format to use the recombinant virus ZIKV-RLuc, in Vero cells. Briefly, three microL of Vero cells derived from a green monkey cell line, were dispensed Multidrop Dispenser into a solid bottom white 1,536-well plate at a concentration of 1,000 cells per well. The plate was incubated overnight in a CO2 incubator at 37 degrees C. Compounds were delivered as a 23 nL DMSO solution by Kalypsys pintool transfer. Following compound transfer, 2 microL of ZIKV-RLuc was added at an MOI of 1-2 and incubated in a CO2 incubator for 48-72 hrs at 37 degrees C. After sufficient incubation of infected cells in test plates, live cell Renilla luciferase substrate (Promega) was added. The luminescence signal was measured after 1-1.5 hrs exposure to substrate in ViewLux reader.

Compound | activity change, negative = inhibition
CN1C[C@@H]2C[C@H]1CN2c1cc2c(cc1F)c(=O)c(C(=O)O)cn2C1CC1 | 10.1% [at 26.6 µM]
O=C(O)[C@@H]1[C@H]2C[C@H]3c4[nH]c5ccccc5c4CCN3C[C@@H]2CC[C@@H]1O | -7.27%
COc1ccccc1Oc1c(NS(=O)(=O)c2ccc(C(C)(C)C)cc2)nc(-c2ncccn2)nc1OCCO | 14.1% [at 1.74 µM]
O=C(O)Cn1c(C(=O)Nc2nc(-c3ccccc3Cl)cs2)cc2ccccc21 | -13.3%
